Source: PubChem (Broad Institute)
Vif imaging: blocks HIV Vif function; HEK293T cells, Vif self-association by quenched fluorescence, imaging, 24 h; inhibition, % at 7.49 µM; 340,000 tested, 0.35% active; in the data active means inhibition above about 50%, passing the limit was not always enough; inconclusive means no clear call, values can overlap the other calls; inactive means below about 31%
FGF22 binding-1: FGF22 (human) thermal shift binding. 340,000 tested, 1.5% active. AID 651658. Q9HCT0. activity (Tm shift, normalised), % at 9.99 µM. recombinant FGF22 thermal shift, SYPRO orange fluorescence; percent of sucrose octasulfate shift, DMSO zero;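 active means mean Tm shift, scaled 0 neutral to 100 positive control, at about 1.3% or above, every replicate too, limit read from the data; inconclusive means no clear call, values can overlap the other calls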
Target sequence (Q9HCT0 whole entry, looked up): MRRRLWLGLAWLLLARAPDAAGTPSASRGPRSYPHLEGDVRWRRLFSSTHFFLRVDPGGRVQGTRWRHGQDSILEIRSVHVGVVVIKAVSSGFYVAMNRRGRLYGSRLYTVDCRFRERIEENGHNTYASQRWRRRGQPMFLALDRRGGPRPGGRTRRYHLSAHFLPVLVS
CFTR F508del cor: correctors of CFTR F508del function in bronchial epithelial cells | CFBE cells, YFP halide quenching; stimulated with forskolin plus potentiator P3; % fluorescence drop versus neutral controls | activity (quench increase), % at 7.58 µM | 350,000 tested, 0.36% active | AID 720511;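 active means mean added fluorescence quench of at least 8% versus neutral control, with both replicates also reaching 8%; inconclusive means only one of the mean or replicate conditions met; inactive means mean below 8% and not both replicates reaching 8%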;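 further: cells transiently co-express mutant CFTR-F508del with the halide-sensitive YFP; corrector assay measuring rescue of mutant channel to the surface after 24 h compound exposure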
FGF22 binding-2: FGF22 (human) binding in thermal shift; shares compounds with FGF22 binding-1; recombinant FGF22 thermal shift, SYPRO orange fluorescence; thermal shift activity, °C (ΔTm) at 38 µM; 1,000 tested, 2% active; AID 720646;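 active means fitted rise in melting shift crosses a set limit at or below the top valid dose tested; inconclusive means flat fit at mid-level activity, or a poor quality fit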
FGF22 TSA: binders of human FGF22 by thermal shift; 50 tested, under 10 active; Tm shift (activity), % at 38 µM; Thermal shift assay, SYPRO orange, melting temperature shift; shares compounds with FGF22 binding-1;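 active means compounds whose fitted dose curve of melting temperature shift rises past a set threshold within the tested doses; inconclusive means flat curve at moderate activity, or poor curve fit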
SYPRO no-protein: compound-only SYPRO artifact for FGF22 binders | compound-only SYPRO orange thermal shift counter-screen, no protein | shares compounds with FGF22 binding-1 | AC50, µM (titrated, usually from 38 µM) | AID 743019 | 1,000 tested, 2% active;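 active means rising signal whose fitted curve reaches the 0.54 level within the top valid dose, showing a melting point, actives reach about 13 µM in these data; inactive means the rest, including activity in the opposite direction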; further: value is where the raw curve crosses a fixed level and not half-maximal
Numbers without * were called inactive; i = inactive; ? = inconclusive; . = no result given; ! = not active in a repeat; [ ] = dose if it differs, or a comment. The list is not random: actives were taken first. Their share in the collection is about 1.7%.

SMILES	Vif imaging	FGF22 binding-1	CFTR F508del cor	FGF22 binding-2	SYPRO no-protein	others
C=C(C)CSCc1nc2ccccc2[nH]1	-1	.	.	.	.
COc1ccccc1S(=O)(=O)N[C@H]1C=C[C@@H](CC(=O)NCc2cc(F)cc(F)c2)O[C@@H]1CO	.	0	0	.	.
Fc1cccc(F)c1/C=N/N1CCOCC1	3	0	.	.	.
O=C(CCN1CCCCC1)NCC[C@H]1CC[C@H](NC(=O)C2CCCCC2)[C@@H](CO)O1	.	.	0	.	.
CC1=C(C(=O)NC2CCCC(C)C2C)C2(CCCCC2)OC1=O (configuration not stated)	-1	0	-4	.	.
N#C[C@@H]1[C@H](c2ccccc2)[C@H](CO)N1C(=O)c1ccc2c(c1)OCO2	.	0	0	.	.
COc1ccc(CC2(CO)CCN(Cc3cnn(-c4ccccc4)c3)CC2)cc1	-1	0	-1	.	.
NCC[C@H]1CC[C@@H](NC(=O)Nc2ccc(F)cc2)[C@H](CO)O1	.	0	0	.	.
CCN(CC)c1ccc2cc(C(N)=O)c(=N)oc2c1	18	0	7	.	.
O=C(CSc1nnc2ccccn12)NNC(=O)c1ccc(Cl)cc1	23	0	1	.	.
COc1ccccc1N(CC(=O)N/N=C/c1ccc(OCC(=O)NCc2ccco2)cc1)S(=O)(=O)c1ccc(C)cc1	8	.	.	.	.
Cc1ccc(S(=O)(=O)N(C)C[C@@H]2OCCCC[C@@H](C)Oc3ccc(NC(=O)CCC(F)(F)F)cc3C(=O)N([C@@H](C)CO)C[C@@H]2C)cc1	.	.	2	.	.
COc1ccc(/C=N/NC(=S)Nc2cccc(C(=O)O)c2)cc1	-4	.	1	.	.
O=C(Nc1ccc(F)cc1)N[C@H]1CC[C@@H](CCn2cc(-c3ccccc3F)nn2)O[C@@H]1CO	.	1.7*	-2	0.17	i
C[C@@H]1CCCCO[C@H](CN(C)CC2CC2)[C@H](C)CN([C@H](C)CO)C(=O)c2cc(NS(=O)(=O)c3ccc(F)cc3)ccc2O1	.	.	3	.	.
Cc1noc(C)c1S(=O)(=O)N(C)C[C@H]1OCCCC[C@@H](C)Oc2ccc(NS(=O)(=O)c3ccc(Cl)cc3)cc2C(=O)N([C@H](C)CO)C[C@@H]1C	.	0	-2	.	.
Cc1ccc(NC(=O)Cn2cnc3cc([N+](=O)[O-])ccc3c2=O)c(Cl)c1	-7	0	-2	.	.
C[C@@H]1CN([C@H](C)CO)C(=O)CCCn2nncc2CO[C@H]1CN(C)S(=O)(=O)c1ccc(F)cc1	1	1.2*!	-1	0	i
O=C(O)Cn1c(=O)cnc2ccccc21	4	.	.	.	.
OC[C@@H]1[C@H](c2ccc(-c3cccnc3)cc2)[C@H]2CN(Cc3ccccn3)CCCCN12	.	1.5*	-3	0.26	i
O=C(O)Cc1ccc(NC(=O)c2ccc(Cl)c(Cl)c2)cc1	-14	1.8*	1	0.57	i	FGF22 TSA=0
O=C(N[C@H]1CC[C@H](CCn2cc(C3(O)CCCC3)nn2)O[C@@H]1CO)C1CCCCC1	.	1.8*	-1	0.027[42 µM]	i
CCCNC(=O)[C@@H]1[C@@H](CO)[C@@H]2Cn3c(ccc(-c4ccccc4F)c3=O)[C@H]1N2CCC	.	.	0	.	.
O=C(CN1CCOCC1)Nc1ccc(Cl)cc1	-5	0	0	.	.
Cc1ccc(-c2nnn(CC(=O)NCCc3ccc4c(c3)OCO4)n2)cc1	27	8.9*	-1	0.045	i
SMILES	Vif imaging	FGF22 binding-1	CFTR F508del cor	FGF22 binding-2	SYPRO no-protein	others
O=C(CCN1C(=O)c2ccccc2C1=O)NCc1ccco1	21	0	-1	.	.
O=C(Nc1ccc(F)cc1)N[C@@H]1CC[C@H](CCn2cc(-c3ccc(F)cc3)nn2)O[C@H]1CO	.	2.4*	3	-0.2[42 µM]	i
CC=Cc1ccc2n(c1=O)C[C@H]1[C@H](CO)[C@@H](C(=O)NCC)[C@@H]2N1CCC(F)(F)F (mixture of isomers)	.	0	2	.	.
COCC(=O)N(C)C[C@@H]1Oc2ncc(C#Cc3ccccc3)cc2C(=O)N([C@@H](C)CO)C[C@@H]1C	.	0	-3	.	.
COc1ccc(C(=O)Nc2ccc(N3CCN(C)CC3)cc2)cc1[N+](=O)[O-]	4	0	1	.	.
CS(=O)(=O)N1CC(=O)N2[C@H](CO)[C@@H](c3ccc(C#CCc4ccccc4)cc3)[C@H]2C1	.	1.3*	-1	0.098	i
CCC(=O)N1CCCCN2[C@H](CO)[C@@H](c3ccc(C#Cc4ccccc4F)cc3)[C@H]2C1	.	1.5*	0	0.044[42 µM]	i
COc1ccc(NC(=O)N[C@H]2CC[C@@H](CCn3cc(-c4ccc(OC)cc4)nn3)O[C@@H]2CO)cc1	.	1.3*	0	0.11[42 µM]	i
Nc1ccc(C(=O)N/N=C/c2c[nH]c3ccccc23)cc1	6	2.7*	0	0.15	i	FGF22 TSA=0
CC(=O)Nc1ccc(S(=O)(=O)Nc2nc3ccc([N+](=O)[O-])cc3s2)cc1	4	3.4*	-2	-0.15	i
O=C(N/N=C/c1c[nH]c2ccccc12)C1CC1c1ccccc1 (configuration not stated)	-10	1.5*	3	0.036	i
CO[C@@H]1CN(C)C(=O)c2cc(NC(=O)NC3CCCCC3)ccc2OC[C@H](C)N(C)C[C@@H]1C	.	.	-1	.	.
O=C(Nc1ccc(F)cc1)N[C@@H]1CC[C@H](CCn2cc(-c3ccccc3F)nn2)O[C@H]1CO	.	2.9*	3	0.1	i
CCCCCCCCNc1ncnc2[nH]ncc12	-29	0	-2	.	.
COc1ccc2[nH]c3c(=O)n(CCCCC(=O)NCCC(C)C)c(=S)[nH]c3c2c1	6	0	-2	.	.
NC(=O)CSc1nccn1Cc1ccc2c(c1)OCO2	3	0	2	.	.
COCC(=O)N1CC(=O)N2[C@H](C1)[C@@H](c1ccc(C#CC3CCCCC3)cc1)[C@@H]2CO	.	.	2	.	.
Cc1ccc(NC(=O)CN2C(=O)S/C(=C\c3ccc(-c4cccc(C(=O)O)c4C)o3)C2=O)cc1C	-4	44*	2	.	.
CCC(C)N(C(=O)COc1ccc(-c2nnco2)cc1)C1CCS(=O)(=O)C1 (configuration not stated)	-23	36*	-1	-0.045	i
O=S(=O)(N[C@H]1CC[C@@H](CCn2cc(-c3cccnc3)nn2)O[C@@H]1CO)c1ccccc1	.	0	0	.	.
O=C(C[C@@H]1C=C[C@H](NC(=O)Nc2ccc3c(c2)OCO3)[C@@H](CO)O1)NCc1ccc2c(c1)OCO2	.	0	-3	.	.
N#CCC(=O)N/N=C\c1ccc(OC/C=C/c2ccccc2)cc1	4	0	0	.	.
Cc1ccc(S(=O)(=O)Nc2ccc3c(c2)CC(=O)N([C@H](C)CO)C[C@H](C)[C@@H](CN(C)C(=O)NC(C)C)O3)cc1	.	0	0	.	.
